Our source for the outcome values is PubChem BioAssay AID1347383 (Zoeller Lab, School of Medicine, Boston University, 2020).

The source made the active and inactive calls.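 Rule for the calls: active = cell survival after UV exposure 2 SD above solvent-only control wells at 10 µM, confirmed on one or two repeats; inactive = the rest.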

This assay can be described thus: cell survival after pyrene fatty acid photosensitization – ZR-82 cells, Analyticon library, screen 2, phospholipid biosynthesis inhibitor project, primary screen (AID 1347383).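 Note: survival reflects blocked phospholipid synthesis cutting uptake of the phototoxic fatty acid; compound and fatty acid exposure 3 h then viability read next day.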 Conditions: ZR-82 CHO cells, pyrene-fatty acid UV killing, CellTiter Blue; at 10 µM; peroxisome-deficient CHO-K1 variant; with DGAT-1, DGAT-2 and ACAT inhibitors.

Regarding `C=CCc1ccc(O)c(O)c1`, the result was inactive.

As to `Oc1cc(O)cc(CCCCCCCCCCc2cc(O)cc(O)c2)c1`, the outcome was inactive.

Turning to `COc1ccc(C(O)C(C)O)cc1` (stereo not drawn), the outcome was inactive.

Consider `C=C(C)[C@@H]1CC[C@]2(C(=O)O)CC[C@]3(C(=O)O)[C@H](CCC4[C@@]5(C)CCC(=O)C(C)(C)C5CC[C@]43C)C12` (stereo partly drawn), for which the outcome was inactive.

As for `COc1c(C2=Cc3ccc(O)cc3OC2)ccc(O)c1CC=C(C)C`, the outcome was inactive.

Regarding `N#CC(OC(=O)c1ccccc1)c1ccccc1` (stereo not drawn), the result was inactive.

On to `CCC(=O)C1OC(O)(CCC2=CCOC2=O)C2(C)CCCC(C)(C)C12` (stereo not drawn), for which the result was inactive.

As for `O=C1c2c(O)cc(O)cc2O[C@H](c2ccccc2)[C@H]1O`, the outcome was inactive.

For `Nc1ncnc2c1ncn2[C@@H]1O[C@H](CO)C[C@H]1O`, the outcome was inactive.

Turning to `CC1(C)CC(O)CC2(C)OC(=O)C=C12` (stereo not drawn), the result was inactive.

Consider `O=C(O)/C=C/c1ccc(O[C@@H]2O[C@H](CO)[C@@H](O)[C@H](O)[C@H]2O)cc1`, for which the result was inactive.

As to `CC1=CC(=O)C2C(C)(C)CC(O)CC2(C)C1CO` (stereo not drawn), the outcome was inactive.

With `COc1c2c(c(OC)c3oc(=O)ccc13)OC(C)(C)C(O)C2O` (stereo not drawn), the outcome was inactive.

For the molecule `COc1ccc(OC2OC(COC3OCC(O)C(O)C3O)C(O)C(O)C2O)cc1OC` (stereo not drawn), the result was inactive.

Consider `C=C1CCC2OC(=O)C(C)=C2C2C1C13OC1(CC(C)C3=O)C1OC21C` (stereo not drawn), for which the result was inactive.

As for `C/C=C/c1cc(O)c(C(=O)C(=O)CC)c(=O)o1`, the outcome was inactive.

For `COC(=O)C(CO)NC(=O)c1cccc(O)c1O` (stereo not drawn), the outcome was inactive.

As for `COc1c(O)ccc2c1C(=O)c1ccccc1C2=O`, the result was inactive.

As for `O=C(/C=C/C=C/c1ccc2c(c1)OCO2)N1CCCCC1`, the outcome was inactive.

Regarding `COc1cc(O)cc(O)c1C(=O)/C=C/c1ccc(O)cc1`, the outcome was inactive.

For the molecule `O=C(CCc1ccccc1)C[C@@H](O)CCc1ccccc1`, the result was inactive.

As for `O=C(/C=C/c1ccc(O)cc1)c1c(O)cc(O)cc1O`, the outcome was inactive.

As for `O=c1c(O)c(-c2ccc(O)c(O)c2)oc2cc(O)cc(O)c12`, the outcome was inactive.

In the case of `COc1c(O)cc2c3c1COc1cc(O)cc(c1-3)CC2`, the result was inactive.

For `Cc1ccc(C(C)C)c(O)c1`, the outcome was inactive.

`O=C1c2cccc(O)c2C(=O)c2c(O)cccc21`: the outcome was inactive.

Turning to `Nc1ccccc1CCCCCCC(=O)O`, the result was inactive.

For `O=C1NC(Cc2ccccc2)C(=O)N2CCCC12` (stereo not drawn), the outcome was inactive.

With `CC(C)c1ccc2c(c1)[C@H](O)CC1[C@@](C)(C(=O)O)CCC[C@]21C` (stereo partly drawn), the result was inactive.

In the case of `Cc1c(O)c2c(oc1=O)C(C)(O)C(C)OC2` (stereo not drawn), the result was inactive.

As to `OC1c2ccccc2-c2c3c(cc4c2C1NCC4)OCO3` (stereo not drawn), the result was inactive.

As to `CC(C)C(=O)C1(C(C)CC(=O)O)CCC(C)C(=O)C1` (stereo not drawn), the outcome was inactive.

As to `COC(=O)/C=C/c1ncn(C)c1CC=C(C)C`, the outcome was inactive.

On to `C/C=C/C1C=CC(O)C(O)C1C(O)C(C)=O` (stereo not drawn), for which the result was inactive.

For `CC(C)CNC(=O)/C=C/C=C/Cc1cccs1`, the outcome was inactive.

As for `COC(=O)C1=CO[C@@H](C)[C@H]2CN3CCc4c([nH]c5ccccc45)[C@@H]3C[C@H]12`, the outcome was active.

Consider `C[C@]12CC(=O)C3C[C@@]1(O)OC(O2)[C@H]3COC(=O)c1ccccc1`, for which the outcome was inactive.

As for `O=C(Cc1ccccc1)O[C@@H]1[C@@H](O)[C@H](O)[C@@H](CO)O[C@H]1O`, the result was inactive.

As to `COC(=O)C1C(O)CCC2CN3CCc4c([nH]c5ccccc45)C3CC21` (stereo not drawn), the result was inactive.

Take `CC(=O)O[C@H]1C[C@@]2(C)[C@@H](CC[C@H]3[C@@]4(C)C=CC(=O)[C@@H](C)[C@@H]4[C@H](O)C(=O)[C@@]32C)/C1=C(/CCC=C(C)C)C(=O)O`: the outcome was inactive.

For the molecule `NC(=O)c1c[nH]c(Cc2ccccc2)cc1=O`, the result was inactive.

As for `CC1(C)CCCC2(C)C(CO)C3CCC2C31` (stereo not drawn), the outcome was inactive.

As to `CO[C@H]1c2cc(C(C)C)c(O)c(O)c2[C@@]23CCCC(C)(C)C2[C@@H]1OC3=O` (stereo partly drawn), the outcome was inactive.

In the case of `O=C(O)C12CCCC(CO)(CO)C1CCC13CC4C(CC12)C4(CO)C3` (stereo not drawn), the outcome was inactive.

As for `C=C(C(=O)O)[C@@H]1CC[C@H](C)[C@@H]2CC(=O)C(C)=C2C1`, the outcome was inactive.

As for `C#CC(O)COc1ccc(C(=O)O)cc1` (stereo not drawn), the result was inactive.

As for `CCCCCCc1cc(O)c(C)c(OC(C)=O)c1O`, the outcome was inactive.

In the case of `CC1C=CC2CCCCC2C1CCC1CC(O)CC(=O)O1` (stereo not drawn), the outcome was inactive.

For the molecule `CC[C@H](CC[C@@H](C)[C@H]1CC[C@H]2[C@@H]3CC=C4C[C@@H](O)CC[C@]4(C)[C@H]3CC[C@]12C)C(C)C`, the result was inactive.

In the case of `CCC(C)C1NC(=O)C2CCCN2C1=O` (stereo not drawn), the outcome was inactive.

As to `COc1cc(O)c2c(=O)c(-c3ccc(O)cc3O[C@@H]3O[C@H](CO)[C@@H](O)[C@H](O)[C@H]3O)coc2c1`, the result was inactive.

As to `C=C[C@@]1(C)CC[C@@H]([C@H](C)C(=O)CC=C(C)C)O1`, the outcome was inactive.

Take `C=C1CCC2C(OC(=O)C2(O)COC(C)=O)C2C(=C)C(O)CC12` (stereo not drawn): the outcome was inactive.

`COc1c(O)cc([C@@H]2Oc3cc(O)cc(O)c3C[C@@H]2O)cc1O`: the outcome was inactive.

As for `O=C(CCc1ccc(O)cc1)c1c(O)cc(O)cc1O`, the result was inactive.

With `OC1CC(c2ccccc2)C(O)C(O)C1c1ccccc1` (stereo not drawn), the outcome was inactive.

In the case of `COC(=O)C12OC1CCC1C3(C)CC(C4=CC(=O)OC4O)OC(=O)C3CCC12C` (stereo not drawn), the result was inactive.

With `CN(/C=C\c1ccccc1)C(=O)/C=C/c1ccccc1`, the result was inactive.

Take `CC(C)=CCc1c(O)cc2oc3cc(C)cc(O)c3c2c1C`: the result was inactive.

Turning to `COc1c2cc(c(O)c1OC)CCCCC(O)CCc1ccc(O)c-2c1` (stereo not drawn), the result was inactive.

On to `OC[C@H]1O[C@@H](Oc2ccccc2)[C@H](O)[C@@H](O)[C@@H]1O`, for which the outcome was inactive.

For the molecule `O=C1CCC(=O)NCCCCCN(O)C(=O)CCC(=O)NCCCCCN(O)C(=O)CCC(=O)NCCCCCN1`, the result was inactive.

For the molecule `COc1cc2c(c3c1C(=O)C[C@@H](C)O3)CCO2`, the outcome was inactive.

With `CC1(C)CC2C(O)c3cocc3CC(C)(O)C2C1` (stereo not drawn), the outcome was inactive.

For the molecule `CC(=O)Nc1ccccc1C(=O)O`, the result was inactive.

As to `COc1cc(C[C@H]2COC[C@@H]2Cc2ccc(O)c(OC)c2)ccc1O`, the outcome was inactive.

Consider `CC(C)=CCn1cnc(=N)c2[nH]cnc21`, for which the outcome was inactive.

As for `COc1c(C)c2c(c(O)c1C/C=C(\C)CC/C=C(\C)CCC(=O)O)C(=O)OC2`, the outcome was inactive.

In the case of `C/C=C(\C)C(=O)O[C@@H]1[C@@H](C(C)C)[C@@H](OC(C)=O)C=C(CO)[C@@H]1O`, the outcome was inactive.

Regarding `CC(C)(O)/C=C/C1=CC(O)C(C)(O)CC1O` (stereo not drawn), the outcome was inactive.

Turning to `Cn1c(=O)c2c(ncn2C)n(C)c1=O`, the result was inactive.

As for `COC(=O)CCC(=O)OC[C@]1(C)CCC[C@@]2(C)C3CC[C@]4(C)C=CC3(CCC12)C4` (stereo partly drawn), the result was inactive.

In the case of `CC(=O)Oc1ccc2c(C)cc(=O)oc2c1`, the result was inactive.

For the molecule `CCC1C(=O)O[C@]23C=C[C@@H]4C(C(=O)O)=CO[C@H](OC12)[C@@H]43` (stereo partly drawn), the result was inactive.

In the case of `COc1cc(C(O)C(C)O)ccc1OC(C)Cc1cc(OC)c(OC)c(OC)c1` (stereo not drawn), the result was inactive.

As for `COc1cc(C2CC(=O)c3c(O)cc(O)cc3O2)ccc1O` (stereo not drawn), the outcome was inactive.

In the case of `CC(=O)OC(C(=O)/C=C(\C)CCCC1=CC(=O)OC1)C(C)C` (stereo not drawn), the result was inactive.

On to `C=C(C)[C@H]1CC[C@]2(C(=O)O)CC[C@]3(C)C(CCC4[C@@]5(C)CCC(=O)C(C)(C)C5CC[C@]43C)C12` (stereo partly drawn), for which the result was inactive.
